Experimental data published in PubChem BioAssay (Tox21).
Inconclusive results are not listed. Calls of active or inactive are those of the source. Unless noted, calls come from the whole dose curve.

Columns and labels:
[1] = Nuclear factor erythroid 2-related factor 2/antioxidant responsive element (Nrf2/ARE) small molecule agonists: qHTS cell viability counter screen in human keratinocytes (AID 1919968; active = well fitted curve in the direction sought with a large enough effect in the repeat runs; an effect the other way counts as inactive or inconclusive; note: nearly all actives have a fitted effect of over 55% in size; note: potency is the fitted concentration of half-maximal effect)
Method in brief: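 KeratinoSens cells (HaCaT keratinocytes stably carrying an ARE-luciferase reporter) were seeded at 1,500 cells/well and rested 5 h at 37 C/5% CO2. They were then exposed to compounds in DMSO for 23 h. Viability was read by CellTiter-Fluor fluorescence after 1 h.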

[2] = Nuclear factor erythroid 2-related factor 2/antioxidant responsive element (Nrf2/ARE) small molecule agonists: luciferase reporter gene qHTS assay in human keratinocytes (AID 1919969); note: nearly all actives have a fitted effect of over 35% in size; note: potency is the fitted concentration of half-maximal effect
[3] = target: Gonadotropin-releasing hormone receptor (Homo sapiens) (UniProt P30968); experiment: Human gonadotropin-releasing hormone receptor (GnRHR) small molecule agonists, calcium flux assay in GnRHR-HEK293 cells (AID 1920063); note: nearly all actives have a fitted effect of over 35% in size; note: potency is the fitted concentration of half-maximal effect
Sequence of Gonadotropin-releasing hormone receptor (Homo sapiens) (P30968 whole entry, looked up): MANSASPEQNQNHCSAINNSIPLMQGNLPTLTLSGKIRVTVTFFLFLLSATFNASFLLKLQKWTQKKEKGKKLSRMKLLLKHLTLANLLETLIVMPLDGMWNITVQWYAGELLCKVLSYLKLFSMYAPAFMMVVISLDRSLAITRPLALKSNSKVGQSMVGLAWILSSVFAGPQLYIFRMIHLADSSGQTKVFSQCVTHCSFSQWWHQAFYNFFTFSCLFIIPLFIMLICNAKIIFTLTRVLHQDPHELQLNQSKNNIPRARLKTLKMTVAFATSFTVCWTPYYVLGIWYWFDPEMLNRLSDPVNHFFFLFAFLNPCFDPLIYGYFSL
Method in brief: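 HEK293 cells stably expressing human GnRHR were plated 18 h at 37 °C, loaded with calcium dye 1 h at 37 °C, then given compound in agonist mode; fluorescence (Ex/Em 480/540) read kinetically for 3 min at 1 s intervals.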

[4] = target: KiSS-1 receptor (Homo sapiens) (UniProt Q969F8); experiment: Human kisspeptin (KISS1R) small molecule agonists, calcium flux assay in KISS1R-HEK293 cells (AID 1920064; active = well fitted curve in the direction sought with a large enough effect in the repeat runs; an effect the other way counts as inactive or inconclusive)
Sequence of KiSS-1 receptor (Homo sapiens) (Q969F8 whole entry, looked up): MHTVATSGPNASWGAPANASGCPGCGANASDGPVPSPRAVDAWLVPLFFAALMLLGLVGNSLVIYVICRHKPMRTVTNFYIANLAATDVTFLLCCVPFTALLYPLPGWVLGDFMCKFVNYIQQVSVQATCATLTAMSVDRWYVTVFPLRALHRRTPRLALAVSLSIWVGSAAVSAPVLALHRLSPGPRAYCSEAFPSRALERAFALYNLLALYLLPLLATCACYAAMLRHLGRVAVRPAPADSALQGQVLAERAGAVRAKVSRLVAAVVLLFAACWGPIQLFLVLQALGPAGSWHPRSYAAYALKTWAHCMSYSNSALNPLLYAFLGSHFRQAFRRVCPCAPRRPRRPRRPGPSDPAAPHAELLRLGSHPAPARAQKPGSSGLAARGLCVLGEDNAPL
Method in brief: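 HEK293 cells stably expressing human KISS1R were plated 18 h at 37 °C, loaded with calcium dye for 1 h at 37 °C, then given compound by pin tool. Fluorescence (Ex/Em 480/540) was read kinetically for 3 min.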

[5] = G protein-coupled receptor (GPCR) small molecule agonists, calcium flux assay: HEK293 wild type cell line counter screen (AID 1920065)
Method in brief: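 Cells were plated and cultured 18 h at 37 C/5% CO2, then loaded with calcium dye for 1 h at 37 C. Compounds in DMSO were pin-transferred in agonist mode, and fluorescence (Ex/Em 480/540) was read kinetically for 3 min at 1 s intervals.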

[6] = p53 small molecule agonists, cell-based qHTS assay with human liver microsomes: qHTS cell viability counter screen (AID 1963579); note: nearly all actives have a fitted effect of over 45% in size; note: potency is the fitted concentration of half-maximal effect
Method in brief: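 HLM-supplemented (0.5 mg/mL final) and NADPH-supplemented (0.5 mg/mL final) p53RE-bla cultures, 4,000 cells per well, were dosed with compounds in DMSO for 16 h at 37 C; luminescent ATP detection (CellTiter-Glo, 30 min, room temperature) quantified surviving cells.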

[7] = p53 small molecule agonists, cell-based qHTS assay with rat liver microsomes: qHTS cell viability counter screen (AID 1963580); note: nearly all actives have a fitted effect of over 45% in size; note: potency is the fitted concentration of half-maximal effect
Method in brief: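 In HCT-116 cells carrying a p53 response element-bla reporter, compounds were metabolically activated in situ by rat liver microsomes with NADPH over 16 h. Cell ATP content then served as the cytotoxicity measure.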

[8] = p53 small molecule agonists, cell-based qHTS assay: qHTS cell viability counter screen (AID 1963581); note: nearly all actives have a fitted effect of over 45% in size; note: potency is the fitted concentration of half-maximal effect
Method in brief: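 p53RE-bla HCT-116 cells were exposed to compounds for 16 h at 37 C; after the beta-lactamase FRET read in the same wells, CellTiter-Glo was added and luminescence (intracellular ATP) read after 30 min at room temperature.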

[9] = target: 5-hydroxytryptamine receptor 2A (Homo sapiens) (UniProt P28223); experiment: 5-hydroxytryptamine receptor 2A (HTR2A) small molecule antagonists, cell-based qHTS assay (AID 1963586); note: nearly all actives have a fitted effect of over 45% in size
Sequence of 5-hydroxytryptamine receptor 2A (Homo sapiens) (P28223 whole entry, looked up): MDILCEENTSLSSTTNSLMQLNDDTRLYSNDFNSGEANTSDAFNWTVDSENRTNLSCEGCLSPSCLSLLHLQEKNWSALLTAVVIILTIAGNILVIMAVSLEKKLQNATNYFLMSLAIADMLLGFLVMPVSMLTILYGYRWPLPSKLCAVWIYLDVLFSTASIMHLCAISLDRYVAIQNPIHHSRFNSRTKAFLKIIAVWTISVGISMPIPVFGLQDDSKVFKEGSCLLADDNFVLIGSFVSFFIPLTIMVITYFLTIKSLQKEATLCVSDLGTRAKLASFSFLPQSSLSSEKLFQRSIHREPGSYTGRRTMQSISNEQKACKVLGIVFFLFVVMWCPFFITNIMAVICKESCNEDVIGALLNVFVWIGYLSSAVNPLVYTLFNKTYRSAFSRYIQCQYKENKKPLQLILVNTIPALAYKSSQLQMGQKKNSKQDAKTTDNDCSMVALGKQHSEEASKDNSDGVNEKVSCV
Method in brief: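 Antagonist-mode intracellular calcium assay: DOI (4 nM) added after 5 min compound pre-incubation at room temperature to dye-loaded HTR2A-CHO cells. Fluorescence followed for 3 min, sampled every second.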

[10] = target: Muscarinic acetylcholine receptor M1 (Homo sapiens) (UniProt P11229); experiment: Cholinergic receptor muscarinic 1 (CHRM1) small molecule antagonists, cell-based qHTS assay (AID 1963588); note: nearly all actives have a fitted effect of over 40% in size
Sequence of Muscarinic acetylcholine receptor M1 (Homo sapiens) (P11229 whole entry, looked up): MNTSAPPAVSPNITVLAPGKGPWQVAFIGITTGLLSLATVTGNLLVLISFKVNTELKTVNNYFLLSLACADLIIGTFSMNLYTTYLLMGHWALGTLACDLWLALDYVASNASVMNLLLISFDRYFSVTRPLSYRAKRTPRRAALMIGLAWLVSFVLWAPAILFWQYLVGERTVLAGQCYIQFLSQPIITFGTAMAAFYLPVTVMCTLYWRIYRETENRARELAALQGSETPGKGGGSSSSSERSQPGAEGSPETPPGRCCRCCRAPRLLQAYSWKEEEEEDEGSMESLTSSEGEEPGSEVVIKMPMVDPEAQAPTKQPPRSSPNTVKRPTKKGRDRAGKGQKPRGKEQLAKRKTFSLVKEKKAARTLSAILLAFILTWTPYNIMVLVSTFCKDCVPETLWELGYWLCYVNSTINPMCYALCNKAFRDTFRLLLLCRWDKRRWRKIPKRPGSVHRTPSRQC
Method in brief: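 CHRM1-CHO calcium-flux assay, antagonist mode. Cells were seeded 18 h, dye-loaded 1 h at 37 C and given compound for 5 min at RT, then acetylcholine was added at 50nM. FDSS fluorescence was read 3 min; 15 concentrations, three runs.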

[11] = target: Muscarinic acetylcholine receptor M1 (Homo sapiens) (UniProt P11229); experiment: Cholinergic receptor muscarinic 1 (CHRM1) small molecule agonists, cell-based qHTS assay (AID 1963589); note: nearly all actives have a fitted effect of over 35% in size; note: potency is the fitted concentration of half-maximal effect
Method in brief: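 CHO cells stably expressing human CHRM1, seeded 18 h at 37 C/5% CO2, dye-loaded 1 h at 37 C, then given compound in agonist mode; intracellular calcium fluorescence read kinetically at 1 s intervals. Fifteen concentrations, three independent runs.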

[12] = cAMP Responsive Elements (CRE) small molecule antagonists, cell-based qHTS assay (AID 1963591; active = well fitted inhibition curve with a large enough effect in the signal ratio in the repeat runs, not every such curve was filed as active; the % refers to the signal ratio; note: potency is the fitted concentration of half-maximal effect)
Method in brief: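 CRE-bla HEK293T cells were plated 18 h at 37 °C/5% CO2, pinned with compound in DMSO, then stimulated with NKH477 at 0.25 uM final for 3 h. LiveBLAzer B/G FRET substrate was added and plates incubated 2 h at room temperature.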

[13] = target: Beta-2 adrenergic receptor (Homo sapiens) (UniProt P07550); experiment: Adrenergic beta2 receptor (ADRB2) small molecule antagonists, cell-based qHTS assay (AID 1963592); note: series mostly up to about 92 µM; nearly all actives have a fitted effect of over 50% in size
Sequence of Beta-2 adrenergic receptor (Homo sapiens) (P07550 whole entry, looked up): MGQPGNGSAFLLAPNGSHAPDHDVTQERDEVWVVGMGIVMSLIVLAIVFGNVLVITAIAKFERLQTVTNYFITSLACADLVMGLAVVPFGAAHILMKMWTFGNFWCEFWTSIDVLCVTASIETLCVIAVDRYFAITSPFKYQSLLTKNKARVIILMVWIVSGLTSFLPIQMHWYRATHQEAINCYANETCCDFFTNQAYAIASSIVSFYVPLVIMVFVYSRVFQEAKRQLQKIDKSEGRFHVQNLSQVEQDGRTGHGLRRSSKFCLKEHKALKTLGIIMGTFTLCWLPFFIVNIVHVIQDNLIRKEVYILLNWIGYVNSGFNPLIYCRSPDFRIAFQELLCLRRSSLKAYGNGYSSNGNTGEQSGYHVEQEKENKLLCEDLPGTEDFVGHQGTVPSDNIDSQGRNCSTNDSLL
Method in brief: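 Cells (CHO, stable ADRB2 overexpression) incubated 18-20hr at 37C; compounds added from DMSO; agonist mix (1nM isoproterenol, 100uM IBMX, 25uM Ro-20-1724) added; 0.5hr RT; d2-cAMP and anti-cAMP-cryptate added; 1hr RT; 665/615 nm read.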

[14] = target: Beta-2 adrenergic receptor (Homo sapiens) (UniProt P07550); experiment: Adrenergic beta2 receptor (ADRB2) small molecule agonists, cell-based qHTS assay (AID 1963593);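 note: CHO cells stably overexpressing human ADRB2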
Method in brief: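 CHO cells stably over-expressing ADRB2 were plated overnight at 37C, then dosed with compounds plus a stimulation mix containing 100uM IBMX and 25uM Ro-20-1724 for 0.5hr at room temperature. cAMP was measured by HTRF competition, 1hr.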

[15] = target: D(2) dopamine receptor (Homo sapiens) (UniProt P14416); experiment: Dopamine D2 receptor (DRD2) small molecule antagonists, cell-based qHTS assay (AID 1963595; active = well fitted inhibition curve with a large enough effect in the signal ratio in the repeat runs, with a control signal flat; the % refers to the signal ratio)
Sequence of D(2) dopamine receptor (Homo sapiens) (P14416 whole entry, looked up): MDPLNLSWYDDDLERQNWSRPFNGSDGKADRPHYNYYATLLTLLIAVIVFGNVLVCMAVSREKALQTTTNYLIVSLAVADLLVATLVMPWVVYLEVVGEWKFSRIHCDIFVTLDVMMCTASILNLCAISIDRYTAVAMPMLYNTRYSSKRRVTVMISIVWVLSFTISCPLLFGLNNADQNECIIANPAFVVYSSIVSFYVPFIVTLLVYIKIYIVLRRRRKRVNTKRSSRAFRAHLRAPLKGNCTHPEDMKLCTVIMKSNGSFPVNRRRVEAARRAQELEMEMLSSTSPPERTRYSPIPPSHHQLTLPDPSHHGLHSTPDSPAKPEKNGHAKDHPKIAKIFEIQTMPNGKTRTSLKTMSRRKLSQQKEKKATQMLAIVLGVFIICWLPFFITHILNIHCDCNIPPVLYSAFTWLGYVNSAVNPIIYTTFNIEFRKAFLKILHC
Method in brief: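 Cells were plated and grown for 24 h at 37 °C. Ro20-1724 (0.1 mM final) went in first, then compound for 10 min. NKH477 (200 nM) with quinpirole (12 nM) followed for 30 min at RT, then HTRF detection reagents for 1 h.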

[16] = target: 5-hydroxytryptamine receptor 2A (Homo sapiens) (UniProt P28223); experiment: 5-hydroxytryptamine receptor 2A (HTR2A) small molecule agonists, cell-based qHTS assay (AID 1963587); note: nearly all actives have a fitted effect of over 30% in size
Method in brief: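 HTR2A-CHO cells, plated 18 h at 37 C/5% CO2, dye-loaded 1 h at 37 C; compounds in DMSO added by pin tool (agonist mode). Intracellular calcium flux read as kinetic fluorescence on FDSS over 2 min at 1 s intervals.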

[17] = target: D(2) dopamine receptor (Homo sapiens) (UniProt P14416); experiment: Dopamine D2 receptor (DRD2) small molecule agonists, cell-based qHTS assay (AID 1963594); note: nearly all actives have a fitted effect of over 35% in size
Method in brief: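 HEK293 cells stably expressing DRD2 were cultured 24 h at 37 C, then given Ro20-1724 (0.1 mM final) and compounds for 10 min at room temperature. NKH477 (200nM) was then added for 30 min. cAMP was read by HTRF.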

[18] = cAMP Responsive Elements (CRE) small molecule agonists, cell-based qHTS assay (AID 1963590)
Method in brief: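 CRE-bla HEK 293T cells in DMEM with 10% dialyzed FBS, NEAA, pyruvate and 25 mM HEPES were plated 18 h at 37 C/5% CO2, then exposed to compounds in DMSO for 3 h before LiveBLAzer B/G FRET substrate addition.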

[19] = p53 small molecule agonists, cell-based qHTS assay with rat liver microsomes (AID 1963578)
Method in brief: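 Compound in DMSO added to p53RE-bla cells 5 h post-plating; rat microsomes/NADPH 0.5 mg/mL final; 16 h, 37 C; LiveBLAzer 2 h RT.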

[20] = p53 small molecule agonists, cell-based qHTS assay (AID 1963582; active = well fitted activation curve with a large enough effect in the signal ratio in the repeat runs, not every such curve was filed as active; the % refers to the signal ratio)
Method in brief: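 p53RE-bla beta-lactamase reporter cells rested 5 h at 37 C/5% CO2, then received compounds in DMSO by pin transfer and were incubated 16 h at 37 C. LiveBLAzer B/G FRET substrate was loaded for 2 h at room temperature before fluorescence reading.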

Measured: Potency

CC(C)(N)Cc1ccc(Cl)cc1
inactive: [1] | [2] | [3] | [4] | [5] | [6] | [7] | [8] | [9] | [10] | [11] | [12] | [13] | [14] | [15]

CCC1(c2cccc(O)c2)CCCCN(C)C1 (stereo not given)
inactive: [1] | [2] | [3] | [4] | [5] | [6] | [7] | [8] | [16] | [10] | [11] | [12] | [13] | [14] | [17] | [15]

CC(C)CC(N(C)C)C1(c2ccc(Cl)cc2)CCC1 (stereo not given)
active: [7] 0.793 µM
inactive: [1] | [2] | [3] | [4] | [5] | [6] | [8] | [18] | [12] | [13] | [17] | [15]

O=C1CN=C(c2ccccc2)c2cc([N+](=O)[O-])ccc2N1
inactive: [1] | [2] | [3] | [4] | [5] | [6] | [7] | [8] | [12] | [13] | [17] | [15]

ClCBr
inactive: [1] | [2] | [3] | [4] | [5] | [6] | [7] | [8] | [16] | [10] | [11] | [18] | [12] | [13] | [17] | [15]

O=C(O)C(Br)(Br)Br
inactive: [1] | [2] | [3] | [4] | [5] | [6] | [7] | [8] | [9] | [16] | [10] | [18] | [12] | [13] | [14] | [17] | [15]

COP(=S)(NC(C)C)Oc1ccc(C)cc1[N+](=O)[O-] (stereo not given)
inactive: [1] | [2] | [3] | [4] | [5] | [6] | [7] | [8] | [9] | [16] | [10] | [12] | [17]

C=C(C)[C@H]1CN[C@H](C(=O)O)[C@H]1CC(=O)O
inactive: [1] | [2] | [3] | [4] | [5] | [6] | [7] | [8] | [16] | [10] | [11] | [18] | [12] | [13] | [17] | [15]

CCC1CCC(=O)O1 (stereo not given)
inactive: [1] | [2] | [3] | [4] | [5] | [6] | [7] | [9] | [16] | [10] | [11] | [18] | [12] | [13]

O.O.O.O=C([O-])[C@H]([O-])[C@@H]([O-])C(=O)[O-].O=C([O-])[C@H]([O-])[C@@H]([O-])C(=O)[O-].[K+].[K+].[Sb+3].[Sb+3]
inactive: [1] | [3] | [4] | [5] | [7] | [9] | [16] | [10] | [11] | [18] | [12] | [13] | [14] | [17] | [15]
active: [2] 61.4 µM | [6] 36.5 µM

CCC1(CC)C(=O)NC(=O)NC1=O
inactive: [1] | [2] | [3] | [4] | [5] | [6] | [7] | [9] | [16] | [10] | [11] | [18] | [12] | [13] | [17]

CC(C)C(Br)C(=O)NC(N)=O (stereo not given)
inactive: [1] | [2] | [3] | [4] | [5] | [6] | [7] | [8] | [18] | [12] | [13] | [17] | [15]

Cc1ccccc1CO[C@@H]1C[C@@]2(C(C)C)CC[C@]1(C)O2
inactive: [1] | [2] | [3] | [4] | [5] | [6] | [7] | [8] | [9] | [16] | [10] | [11] | [13] | [14] | [17] | [15]

CCOP(=O)(Sc1ccccc1)Sc1ccccc1
active: [2] 61.1 µM
inactive: [1] | [3] | [4] | [5] | [6] | [7] | [8] | [9] | [16] | [10] | [18] | [12] | [13] | [14] | [17]

CCCC[N+](=O)[O-]
inactive: [1] | [2] | [3] | [4] | [5] | [6] | [7] | [9] | [16] | [10] | [11] | [18] | [12] | [13] | [17] | [15]

COc1ncc(F)c2nc(S(=O)(=O)Nc3c(F)cccc3F)nn12
inactive: [1] | [2] | [3] | [4] | [5] | [6] | [7] | [8] | [9] | [16] | [10] | [18] | [12] | [13] | [14] | [17] | [15]

CCCCN(CCCC)C(=S)[S-].CCCCN(CCCC)C(=S)[S-].[Zn+2]
inactive: [4] | [5] | [6] | [9] | [16] | [13] | [17] | [15]
active: [1] 6.11 µM | [2] 1.93 µM | [3] 17.4 µM | [7] 3.63 µM | [8] 25.7 µM | [11] 19.5 µM | [12] 21.7 µM

Cc1ccc(OP(=O)(Oc2ccccc2)Oc2ccccc2)cc1
inactive: [1] | [2] | [3] | [4] | [5] | [6] | [8] | [9] | [16] | [10] | [11] | [12] | [13] | [17] | [15]

CNC(=O)/C=C(\C)OP(=O)(OC)OC
inactive: [1] | [2] | [3] | [4] | [5] | [7] | [8] | [9] | [16] | [10] | [11] | [18] | [12] | [13] | [17] | [15]

CCN(CCO)CCn1c(Cc2ccccc2)nc2c1c(=O)n(C)c(=O)n2C
inactive: [1] | [2] | [3] | [4] | [19] | [6] | [7] | [8] | [20] | [9] | [16] | [10] | [11] | [18] | [14] | [17] | [15]
